# Hits are enriched below; roughly 12% of the tested compounds scored in any of these assays.
# HP1b chromo inh – HTS for Inhibitors of HP1-beta Chromodomain Interactions with Methylated Histone Tails; Chromobox protein homolog 1 (Homo sapiens), P83916; 390,000 tested, 0.56% active; AlphaScreen HP1-beta / biotin-H3K9me3 peptide binding; Potency, µM (doses to about 114 µM), without a hit: top-dose activity change, negative = inhibition, usual class: inhibitors; further: potency means the concentration at half of the fitted maximal effect; nearly all actives have a fitted effect of over 70% in size
#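 HP1-beta protein (50 nM final) preincubated 30 min at room temperature with biotinylated H3(1-18)K9me3 peptide (50 nM) in PBS pH 7.4, 0.01% Tween-20, then compound added for 30 min. AlphaScreen streptavidin donor/nickel chelate acceptor beads (10 ug/mL final), 30 min dark, luminescence read.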
# PI5P4Ka inh – qHTS for Inhibitors of phosphatidylinositol 5-phosphate 4-kinase (PI5P4K); Phosphatidylinositol 5-phosphate 4-kinase type-2 alpha (Homo sapiens), P48426; 330,000 tested, 1.2% active; AID 652105, 2013; PI5P4Kalpha enzyme, ADP-Glo luminescence, 60 min; hits give low values; max response, %; active means max response of -50% or lower; inconclusive means between -30% and -50%; inactive means -30% or higher; further: value at the top dose of about 77 µM; on the % scale 0 is the no-effect control and ±100 the full control effect
# Target sequence (P48426 whole entry, looked up): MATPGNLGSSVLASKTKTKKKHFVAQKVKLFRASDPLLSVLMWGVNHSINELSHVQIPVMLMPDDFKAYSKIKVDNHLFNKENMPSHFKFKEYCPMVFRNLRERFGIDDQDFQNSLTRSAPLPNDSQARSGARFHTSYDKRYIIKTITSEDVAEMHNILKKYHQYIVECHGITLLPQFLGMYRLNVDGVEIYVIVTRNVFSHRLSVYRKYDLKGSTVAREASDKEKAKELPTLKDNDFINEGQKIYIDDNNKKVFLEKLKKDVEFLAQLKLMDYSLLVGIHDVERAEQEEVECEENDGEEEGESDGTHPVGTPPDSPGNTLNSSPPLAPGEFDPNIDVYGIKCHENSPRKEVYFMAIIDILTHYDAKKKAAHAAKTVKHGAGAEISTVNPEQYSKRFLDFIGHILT
#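 Luminescence from ADP-Glo served as readout of PI5P4Kalpha activity in a qHTS format. Reaction: enzyme, substrate, compound, ATP at 5 microM final, 60 min at RT.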
# PLK1 PBD block – qHTS for Inhibitors of PLK1-PDB (polo-like kinase 1 - polo-box domain): Primary Screen; Serine/threonine-protein kinase PLK1 (Homo sapiens), P53350; Plk1 PBD binding of FITC phosphopeptide, fluorescence polarization; Potency, µM, without a hit: max response, negative = inhibition, hits mostly inhibitors; 360,000 tested, 2.8% active; further: potency means the concentration at half of the fitted maximal effect; series mostly up to about 57 µM; on the % scale 0 is the no-effect control and ±100 the full control effect; nearly all actives have a fitted effect of over 65% in size
# BAZ2B inh – qHTS Assay for Inhibitors of BAZ2B; Bromodomain adjacent to zinc finger domain protein 2B (Homo sapiens), Q9UIF8; AlphaScreen BAZ2B-H3K14Ac peptide displacement; Potency, µM (series often up to 114 µM), without a hit: at the highest dose activity change, negative = inhibition, actives largely listed as inhibitors; 360,000 tested, 4.4% active; further: potency means the concentration at half of the fitted maximal effect; on the % scale 0 is the no-effect control and ±100 the full control effect; nearly all actives have a fitted effect of over 60% in size
#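 AlphaScreen displacement: compounds (up to 110uM) incubated 30 min at room temperature with a preformed 50 nM BAZ2B/50 nM biotinylated H3K14Ac peptide complex in PBS pH 7.4 with Tween-20. Donor and acceptor beads at 10 ug/mL final added, 20 min light-protected before reading.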
# JMJD2A Tudor – qHTS Assay for Inhibitors of JMJD2A-Tudor Domain | AlphaScreen JMJD2A-Tudor / H3K4me3 peptide binding | Potency, µM (doses to about 114 µM), without a hit: top-dose activity change, negative = inhibition, actives largely listed as inhibitors | 390,000 tested, 4.4% active; further: potency means the concentration at half of the fitted maximal effect; on the % scale 0 is the no-effect control and ±100 the full control effect; nearly all actives have a fitted effect of over 50% in size
# G9a inh – qHTS Assay for Inhibitors of Histone Lysine Methyltransferase G9a; Histone-lysine N-methyltransferase EHMT2 (Homo sapiens), Q96KQ7; G9a H3K9 monomethylation, AlphaScreen, 2 h; Potency, µM (doses to about 102 µM), for inactives: at the highest dose activity, negative = inhibition, actives largely listed as inhibitors; 350,000 tested, 8.8% active; further: potency means the concentration at half of the fitted maximal effect; on the % scale 0 is the no-effect control and ±100 the full control effect; nearly all actives have a fitted effect of over 75% in size
# Target sequence (Q96KQ7 913-1193 limits assumed): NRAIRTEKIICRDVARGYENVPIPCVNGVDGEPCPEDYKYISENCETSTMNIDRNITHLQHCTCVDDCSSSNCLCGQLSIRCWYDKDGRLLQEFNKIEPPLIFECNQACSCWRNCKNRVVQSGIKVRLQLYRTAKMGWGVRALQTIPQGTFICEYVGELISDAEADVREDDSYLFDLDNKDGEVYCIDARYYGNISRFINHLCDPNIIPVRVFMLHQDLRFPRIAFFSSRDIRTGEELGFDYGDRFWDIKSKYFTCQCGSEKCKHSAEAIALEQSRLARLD
#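 Quantitative HTS format: methyltransferase activity on a biotin-tagged H3K9 peptide is measured by AlphaScreen, using a rabbit anti-monomethyl-H3K9 antibody with streptavidin donor and anti-IgG acceptor beads. Final levels are 20 nM enzyme, 500 nM peptide, 20 uM SAM; 2 h RT.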
# * = called active by the depositor; u = inconclusive; x = no result shown; ! = a repeat was not active; [ ] = remark or other dose. Unless noted, the call rests on the fitted dose curve; in most records, active means well fitted curve in the direction sought with a large enough effect; inconclusive means small, poorly fitted or top-dose-only effect, or another doubt; inactive means no such curve, though single readings can be large; an effect the other way counts as inactive or inconclusive.
SMILES,HP1b chromo inh,PI5P4Ka inh,PLK1 PBD block,BAZ2B inh,JMJD2A Tudor,G9a inh
CCCc1nn2c(=O)cc(CSCC(=O)Nc3ccc(C)cc3)nc2s1,63.1%,0.6,-8.6%,-28.2%,2.0%,u
CC1=CC(C)(C)Nc2ccc(Cc3ccc4c(c3)C(C)=CC(C)(C)N4)cc21,u,-20.7,-7.2%,14.1µM*,17.8µM*,10µM*
COc1cc(/C=C\C(=O)O)cc(S(=O)(=O)N2CCCCCC2)c1OC,28.0%,-19.7,-14.4%,-6.8%,-20.5%,x
O=C(CCn1c(=O)c2cccn2c2cccnc21)N1CCN(c2cccc(Cl)c2)CC1,-15.3%,u,3.36µM*,-31.7%,15.8µM*!,u
NC(=O)c1ccccc1N/C=C1\CCCCC1=O,39.8%,4.4,-14.4%,u,-24.8%,u
O=c1c(CCc2ccccc2)nc2cnc(N3CCOCC3)nc2n1C[C@H]1CCCO1,x,x,x,x,x,6.9%[12.7 µM]
COc1ccc(N2CCN(c3c(S(=O)(=O)c4ccccc4)cnc4ccc(OC)cc34)CC2)cc1,u,-2.3,0.2%,u,u,8.91µM*
CC(C)(C)c1cc(-c2n[nH]c(=S)n2-c2ccc(Cl)cc2)n[nH]1,-12.2%,-13.4,29.9µM*,u,39.8µM*,u
NC(=O)CC(NC(=O)c1ccc(Br)cc1)c1ccc(N2CCN(c3ccc(F)cc3)CC2)c([N+](=O)[O-])c1 (stereo not drawn),25.4%,5.3,0.5%,-14.5%,-22.9%,-30.3%[12.7 µM]
O=[N+]([O-])c1ccc(O)c(/C=N/n2cnc3ccccc32)c1,-2.9%,-14.8,-5.9%,-1.1%,-21.1%,11.3%[59 µM]
COC(=O)c1ccc(OC)c(Cn2c(=O)n(-c3cccc(Cl)c3)c(=O)c3c4c(sc32)CN(C(C)=O)CC4)c1,34.6%,x,x,-0.8%,-1.4%,7.4%[59 µM]
Cc1cc(=O)oc2c(CN3CCCCC3)c(O)ccc12,24.4%,0.3,-7.5%,x,-4.9%,x
Cc1cccn(Cc2c(Cl)cccc2Cl)c1=O,35.0%,1.8,-6.6%,x,-0.7%,x
Cn1c(SCn2nnc3ccccc3c2=O)nc2ccccc2c1=O,x,x,x,-6.8%,x,50.1µM*
COc1ccccc1CCNC(=O)C(=O)NCC1OCCN1S(=O)(=O)c1ccc(OC)c(OC)c1 (stereo not drawn),22.0%,-7.8,-12.6%,-5.7%,-10.9%,x
CC(=O)CC(=O)Nc1ccc(C(N)=O)cc1,26.3%,-4.3,-16.7%,-5.0%,-5.4%,25.1µM*
O=Nc1c(O)n(Cc2cccc(Cl)c2)c2ccccc12,-4.5%,-3.6,-8.0%,-31.0%,-27.1%,x
Oc1ccccc1C(=S)N1CCN(c2cccc(Cl)c2)CC1,u,-15.7,11.9µM*,44.7µM*,u,-8.6%[0.501 µM]
COC(=O)CSC1=C(C#N)C(c2ccc(Cl)cc2)C(C(=O)OC)C(=O)N1 (stereo not drawn),-14.7%,2.4,26.7µM*,1.5%,-20.1%,44.7µM*
Cc1ccc(S(=O)(=O)NCCc2cn3c(C)csc3n2)cc1,24.0%[57 µM],x,x,6.0%,-0.3%,-0.8%[59 µM]
N=C(N)N=Nc1c(O)[nH]c2ccc(Br)cc12,13.7%,4.8,5.2%,u,-30.1%,u
c1ccc(OCc2nn3c(Cn4cnc5ccccc54)nnc3s2)cc1,u,x,23.8µM*,0.6%,-35.2%,u
COc1cc(NC(=O)Cc2ccccc2)c(C(=O)O)cc1OC,14.5%,-9.2,u,-3.5%,u,x
COc1cccc(-c2cncnc2Nc2ccc(F)cc2)c1,x,x,x,x,x,3.3%[0.501 µM]
CC1CCC(N2CCN(S(C)(=O)=O)CC2)CC1 (stereo not drawn),44.7µM*,0.3,1.3%,31.6µM*,3.16µM*,u
SMILES,HP1b chromo inh,PI5P4Ka inh,PLK1 PBD block,BAZ2B inh,JMJD2A Tudor,G9a inh
COc1cc(/C=C(\NC(=O)c2ccccc2)C(=O)NC(C(=O)O)c2ccccc2)cc(OC)c1OC (stereo not drawn),21.0%,0.2,4.6%,-19.9%[57.1 µM],-14.3%,39.8µM*
COc1ccc(C[C@@H](NS(=O)(=O)c2ccc(C(=O)O)cc2)C(=O)O)cc1,x,x,x,-3.8%,-8.3%,-14.5%[12.7 µM]
COc1cccc2cc3c(=O)n(-c4ccccc4)nc-3oc12,-8.7%,-11.1,29.9µM*,u,44.7µM*,u
C=CCn1c(SCC(=O)NCCc2ccccc2)nnc1C(C)NC(=O)c1cccs1 (stereo not drawn),20.3%,x,-2.2%,-2.7%,-23.1%,18.0%[59 µM]
COc1cc(C2C=C(Nc3ccccc3)C(=O)N2c2ccccc2)ccc1O (stereo not drawn),-2.8%,6.4,-10.4%,u,u,50.1µM*
O=C1NC(Cc2ccccc2)C(=O)N1Cc1cc([N+](=O)[O-])cc2c1OCOC2 (stereo not drawn),27.3%,-3.0,-15.3%,79.4µM*,-6.7%,3.0%
COc1ccc(C(=O)Oc2ccc(/C=N/NC(=O)c3ccccc3OC)cc2[N+](=O)[O-])cc1,31.2%,-1.1,-14.8%,5.1%,-6.7%,6.1%
COc1ccc(N2CCN(C(=O)CCc3ccccc3OC)CC2)cc1,-7.4%,2.1,-13.7%,u,u,79.4µM*
Cc1cccn2c(=O)c3cc(C(=O)NCCc4ccc(S(N)(=O)=O)cc4)n(C)c3nc12,16.8%,x,x,-6.0%,-21.7%,-8.5%[59 µM]
Cc1ccc(O)c(NC(=O)c2ccc(Br)c(S(=O)(=O)N3CCCCC3)c2)c1,-5.1%,x,x,17.8µM*,u,u
O=[N+]([O-])c1ccc(/C=N/NC(=S)Nc2ccccc2F)o1,u,-60.8*,u,u,u,u
CCc1ccc(CNC(=O)c2sc3ncccc3c2-n2c(C)ccc2C)cc1,13.7%[57 µM],x,x,10.5%,-22.0%,-0.7%[59 µM]
O=C(/C=C/c1ccccc1[N+](=O)[O-])Oc1ccccc1,x,x,x,u,x,70.8µM*
COc1ccc(/C=N/Nc2ccc(C(=O)O)cc2)c(OC)c1OC,35.2%,-3.9,-10.1%,18.8%,-23.3%,u
COc1ccc(NC(=O)N2CC3(CCN(C(=O)c4cc(C(F)(F)F)cc(C(F)(F)F)c4)CC3)C2)cc1,x,x,x,x,x,-2.6%[12.7 µM]
CC1=C(c2ccc(C(C)C)cc2)S(=O)(=O)N=C1N1CCN(C(=O)c2ccco2)CC1,-3.1%,-5.7,26.7µM*,-18.2%,44.7µM*,13.7%
Cc1ccc(NC(=O)CN2CCCC2)cc1Br,0.5%,1.9,0.4%,u,56.2µM*,50.1µM*
Cc1cc(C)cc(Oc2ccc(N)cc2)c1,-25.4%,x,-11.6%,u,u,-50.5%[59 µM]

# High-throughput results as filed in PubChem.
